Data on 25 compounds can be found in PubChem BioAssay (NCATS).

SMILES strings stand for the structures. “And” between values parts separate entries of the source, which are not always exact repeats. Equal entries are not always repeated. Inconclusive results are not listed. The source made the active and inactive calls. Calls follow the shape of the dose curve; as a rule, active = well fitted curve in the direction sought with a large enough effect; inconclusive = small, poorly fitted or top-dose-only effect, or another doubt; inactive = no such curve, though single readings can be large; an effect the other way counts as inactive or inconclusive.

A short description of assay [1]: Primary qHTS for inhibitors of nuclear receptor binding SET domain protein 2 (NSD2) in an isogenic RCH-ACV NSD2 p.E1099K mutant (9B) (AID 1645876). Also: nearly all actives have a fitted effect of over 70% in size. Also: potency is read from the fitted curve at half-maximal effect. The note with it: RCH-ACV NSD2 E1099K (9B) viability, CellTiter-Glo, 72 h; series mostly up to 44.9 µM. (In general: Quantitative high-throughput screening tests each substance at several concentrations.)
A short description of assay [2]: Primary qHTS for inhibitors of nuclear receptor binding SET domain protein 2 (NSD2) in an RCH-ACV wild type WT cells (2C) (AID 1645877). Also: nearly all actives have a fitted effect of over 70% in size. Also: potency is read from the fitted curve at half-maximal effect. The conditions noted are these: RCH-ACV (leukaemia line) NSD2 WT (2C) viability, CellTiter-Glo, 72 h; series mostly up to 44.9 µM.
The target in assay [3] is Rap guanine nucleotide exchange factor 3 (Homo sapiens) (UniProt O95398). The assay is described as follows: Confirmatory qHTS for antagonist of cAMP-regulated guanine nucleotide exchange factor 3 (EPAC1) (AID 1645880). Also: potency is read from the fitted curve at half-maximal effect; nearly all actives have a fitted effect of over 55% in size. The note with it: EPAC1 Rap1B-BODIPY-GDP exchange, fluorescence. The source says: Assay Provider (PI): Xiaodong Cheng Ph.D. The University of Texas Medical Branch, […], TX MLPCN Grant: NS066510 In multi-cellular eukaryotic organisms, the effects of cAMP are transduced by two ubiquitously-expressed intracellular cAMP receptors, the classic protein kinase A/cAMP-dependent protein kinase (PKA/cAPK) and the more recently discovered exchange protein directly activated by cAMP/cAMP-regulated guanine nucleotide exchange factor (EPAC/cAMP-GEF). Both PKA and EPAC are ubiquitously expressed in all tissues, and an increase in intracellular cAMP levels will lead to the activation of both PKA and EPAC. […] This qHTS will be used to screen the Molecular Libraries Small Molecule Repository (MLSMR) as a concentration-titration series using the NCGC unique quantitative screening (qHTS) platform to find activators for EPAC1. […] Activators are identified by monitoring the change in fluorescence signal as the exchanged free BODIPY-GDP has a reduced fluorescence compared to Rap1-bound BODIPY-GDP. […]
Briefly, three uL of reagents (100 nM EPAC1, 250 nM RAP1B-BODIPY-GDP, 50 uM GDP) were dispensed into a 1536-well Greiner black solid-bottom medium binding assay plate. […] The assay plates were read at 5 minute intervals for 30 minutes in the ViewLux plate reader using 480nm excitation and 540nm emission filters. […]

The target is the same in assay [4]. The assay is described as follows: Confirmatory qHTS for agonist of cAMP-regulated guanine nucleotide exchange factor 3 (EPAC1) (AID 1645881).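 Also: EPAC1 catalysed release of BODIPY-GDP from Rap1B seen as fluorescence loss; nearly all actives have a fitted effect of over 75% in size.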 The note with it: EPAC1 Rap1B BODIPY-GDP exchange fluorescence, 100% = cAMP control response; series mostly up to 154 µM.
The target of assay [5] is Rap guanine nucleotide exchange factor 4 (Homo sapiens) (UniProt Q8WZA2). The assay is described as follows: Confirmatory qHTS for agonist of cAMP-regulated guanine nucleotide exchange factor 4 (EPAC2) (AID 1645884). Also: nearly all actives have a fitted effect of over 65% in size. The conditions noted are these: EPAC2 GEF activity, Rap1B-BODIPY-GDP fluorescence, percent relative to cAMP agonist control; series mostly up to 154 µM.
Assay [6] has the same target. The assay is described as follows: Confirmatory qHTS for antagonist of cAMP-regulated guanine nucleotide exchange factor 4 (EPAC2) (AID 1645885). Also: potency is read from the fitted curve at half-maximal effect; nearly all actives have a fitted effect of over 25% in size. The note with it: EPAC2 Rap1B-BODIPY-GDP exchange fluorescence, biochemical.

Sequence of Rap guanine nucleotide exchange factor 4 (Homo sapiens) (Q8WZA2 whole entry, looked up): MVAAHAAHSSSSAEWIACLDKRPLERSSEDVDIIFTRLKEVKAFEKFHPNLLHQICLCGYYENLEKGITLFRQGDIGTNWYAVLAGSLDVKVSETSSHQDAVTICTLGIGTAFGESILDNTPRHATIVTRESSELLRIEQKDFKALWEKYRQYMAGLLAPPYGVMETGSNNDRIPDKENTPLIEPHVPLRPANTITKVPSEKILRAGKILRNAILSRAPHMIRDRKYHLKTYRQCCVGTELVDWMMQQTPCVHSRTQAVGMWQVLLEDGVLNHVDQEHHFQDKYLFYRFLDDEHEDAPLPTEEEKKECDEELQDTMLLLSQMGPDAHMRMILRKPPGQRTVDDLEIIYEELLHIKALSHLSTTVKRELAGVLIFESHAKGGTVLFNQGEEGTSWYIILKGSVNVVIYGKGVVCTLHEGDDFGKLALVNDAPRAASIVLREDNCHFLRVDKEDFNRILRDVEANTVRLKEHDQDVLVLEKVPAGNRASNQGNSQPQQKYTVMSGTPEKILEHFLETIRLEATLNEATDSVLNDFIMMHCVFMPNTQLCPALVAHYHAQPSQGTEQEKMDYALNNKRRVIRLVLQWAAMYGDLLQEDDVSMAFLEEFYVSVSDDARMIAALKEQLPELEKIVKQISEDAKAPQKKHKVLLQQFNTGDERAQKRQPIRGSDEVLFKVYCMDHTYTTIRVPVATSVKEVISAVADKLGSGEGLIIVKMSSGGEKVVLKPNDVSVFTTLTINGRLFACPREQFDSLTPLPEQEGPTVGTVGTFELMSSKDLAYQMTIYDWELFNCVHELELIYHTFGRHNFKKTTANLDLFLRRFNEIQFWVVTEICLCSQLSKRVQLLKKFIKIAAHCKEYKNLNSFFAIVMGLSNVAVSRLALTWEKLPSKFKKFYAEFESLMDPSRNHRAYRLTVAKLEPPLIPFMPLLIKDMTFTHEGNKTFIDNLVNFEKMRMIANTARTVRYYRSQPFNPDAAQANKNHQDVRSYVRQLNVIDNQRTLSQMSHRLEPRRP
Sequence of Rap guanine nucleotide exchange factor 3 (Homo sapiens) (O95398 whole entry, looked up): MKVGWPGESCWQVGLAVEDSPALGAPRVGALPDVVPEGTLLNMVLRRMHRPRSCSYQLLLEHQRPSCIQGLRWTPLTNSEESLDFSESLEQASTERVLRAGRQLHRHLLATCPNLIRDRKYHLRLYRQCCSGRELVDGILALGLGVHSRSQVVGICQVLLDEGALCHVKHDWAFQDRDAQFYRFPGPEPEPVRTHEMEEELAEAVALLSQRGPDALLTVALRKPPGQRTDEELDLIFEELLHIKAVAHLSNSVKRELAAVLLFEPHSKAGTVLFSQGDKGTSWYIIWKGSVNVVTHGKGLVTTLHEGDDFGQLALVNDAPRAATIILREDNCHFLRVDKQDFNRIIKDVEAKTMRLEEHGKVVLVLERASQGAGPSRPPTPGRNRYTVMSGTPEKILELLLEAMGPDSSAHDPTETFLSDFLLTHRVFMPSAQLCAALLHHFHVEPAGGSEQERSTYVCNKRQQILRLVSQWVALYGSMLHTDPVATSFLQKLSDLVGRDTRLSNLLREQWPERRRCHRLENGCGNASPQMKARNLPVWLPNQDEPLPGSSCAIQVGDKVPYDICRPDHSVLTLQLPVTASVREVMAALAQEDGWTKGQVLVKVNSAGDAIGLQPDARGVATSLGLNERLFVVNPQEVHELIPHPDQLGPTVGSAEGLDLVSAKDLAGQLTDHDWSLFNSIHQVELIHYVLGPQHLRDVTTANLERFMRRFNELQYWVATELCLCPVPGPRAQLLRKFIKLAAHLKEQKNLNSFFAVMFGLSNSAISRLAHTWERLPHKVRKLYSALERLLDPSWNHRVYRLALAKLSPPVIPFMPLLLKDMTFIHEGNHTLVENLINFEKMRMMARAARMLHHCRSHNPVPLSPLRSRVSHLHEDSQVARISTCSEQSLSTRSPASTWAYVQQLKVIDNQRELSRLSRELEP

In the case of `C=CC(=O)Nc1cccc(Oc2nc(Nc3ccc(N4CCN(C)CC4)cc3OC)ncc2Cl)c1`, the Potency in assay [1] was 5.15 µM (active) and 8.33 µM (active); in assay [2], 5.15 µM (active) and 8.33 µM (active).

Take `COc1ccc(F)c(F)c1C(=O)c1cnc(NC2CCN(S(C)(=O)=O)CC2)nc1N`: the Potency is 325 nM (active) and 662 nM (active) in assay [1]; 325 nM (active) and 525 nM (active) in assay [2].

Take `CC(C)(C)c1cc(C(C)(C)C)c(NC(=O)c2c[nH]c3ccccc3c2=O)cc1O`: the Potency is 14.8 µM (active) in assay [1] and 16.6 µM (active) in assay [2].

On to `CN(C1CCc2c(c3ccccc3n2CC(=O)O)C1)S(=O)(=O)c1ccc(F)cc1` (configuration not stated), for which the Potency result in assay [1] and in assay [2] was “inactive” in each case.

Consider `COc1cc2c(Oc3ccc(NC(=O)C4(C(=O)Nc5ccc(F)cc5)CC4)cc3F)ccnc2cc1OCCCN1CCOCC1`, for which the Potency in assay [1] was 515 nM (active) and 1.32 µM (active); in assay [2], 365 nM (active) and 833 nM (active).

Take `Nc1nc(-c2nn(Cc3ccccc3F)c3ncccc23)nc(N)c1N1CCOCC1`: the Potency entry in assay [1] and in assay [2] was “inactive” in each case.

Turning to `Nc1ccc(C(=O)c2cc3c(ccc4ccccc43)[nH]2)cc1`, the Potency in assay [1] was 2.41 µM (active); in assay [2] it was 1.71 µM (active).

For the compound `COc1cc(C(=O)NS(=O)(=O)c2ccccc2C)ccc1Cc1cn(C)c2ccc(NC(=O)OC3CCCC3)cc12`, the Potency result in assay [1] and in assay [2] was “inactive” throughout. Moreover, the Potency in assay [3] is 25 µM (active); in assay [6] it was 49.4 µM (active). For the same compound, the compound was classed as inactive in assay [4] and in assay [5].

With `Cc1cc(Nc2nc(N[C@@H](C)c3ccc(F)cc3)c(C#N)cc2F)n[nH]1`, the Potency was 578 nM (active) and 934 nM (active) in assay [1]; 578 nM (active) and 742 nM (active) in assay [2].

With `CN(c1ncccc1CNc1nc(Nc2ccc3c(c2)CC(=O)N3)ncc1C(F)(F)F)S(C)(=O)=O`, the Potency in assay [1] is 5.17 µM (active); in assay [2] it was 8.33 µM (active).

With `CN1CCN(Cc2ccc(NC(=O)Nc3ccc(Oc4cc(NC(=O)C5CC5)ncn4)cc3)cc2C(F)(F)F)CC1`, the Potency in assay [1] was 91.6 nM (active) and 166 nM (active); in assay [2], 91.6 nM (active) and 186 nM (active).

With `N#Cc1c(O)c2c(-c3ccc(-c4ccccc4O)cc3)csc2[nH]c1=O`, the Potency entry in assay [1] and in assay [2] was “inactive” in each case.

Regarding `CC(C)(C)NC(=O)[C@H]1CN(Cc2cccnc2)CCN1C[C@@H](O)C[C@@H](Cc1ccccc1)C(=O)N[C@H]1c2ccccc2C[C@H]1O`, the compound was classed as inactive in assay [4] and in assay [5]. Besides, in assay [6], the Potency was 44.1 µM (active).

Take `CCCCCN(CCC12CC3CC(CC(C3)C1)C2)C(=O)NCCCc1ccncc1`: the Potency in assay [2] is 16.3 µM (active).

Consider `CNC(=O)c1ccc(N2C(=S)N(c3cnc(C#N)c(C(F)(F)F)c3)C(=O)C23CCC3)cc1F`, for which the Potency entry in assay [1] and in assay [2] was “inactive” in each case.

`COc1ccc(CC2c3cc(OC)c(OC)cc3CC[N+]2(C)CCC(=O)OCCCCCOC(=O)CC[N+]2(C)CCc3cc(OC)c(OC)cc3C2Cc2ccc(OC)c(OC)c2)cc1OC` (configuration not stated): the Potency in assay [1] and in assay [2] was 23.5 µM (active) throughout.

With `CC(=O)OCC(=O)[C@@]1(O)[C@H](C)C[C@H]2[C@@H]3C=C(C)C4=Cc5c(cnn5-c5ccccc5)C[C@]4(C)[C@@H]3[C@@H](O)C[C@@]21C`, the Potency in assay [2] was 0.0132 µM (active).

As for `CC[C@@H]1C(=O)N(C)c2cnc(Nc3ccc(C(=O)NC4CCN(C)CC4)cc3OC)nc2N1C1CCCC1`, the Potency in assay [1] and in assay [2] was 0.0372 µM (active) each time.

Take `O=C(Cc1ccc(-c2ccc(OCCN3CCOCC3)cc2)cn1)NCc1ccccc1`: the Potency is 459 nM (active) and 105 nM (active) in assay [1]; 258 nM (active) and 105 nM (active) in assay [2].

Regarding `CN[C@H]1CCc2cc(OC)c(OC)c(OC)c2-c2ccc(OC)c(=O)cc21`, the Potency in assay [1] is 0.105 µM (active); in assay [2] it was 0.118 µM (active).

Turning to `Cc1ccc(S(=O)(=O)Nc2cc(Cl)ccc2C(=O)Nc2nc(-c3ccccc3)cs2)cc1`, the Potency result in assay [1] and in assay [2] was “inactive” in each case.

On to `C1Cc2[nH]nc(-c3nn[nH]n3)c2C1`, for which the Potency result in assay [1] and in assay [2] was “inactive” each time.

`CCN(CC)CCCCNc1ncc2cc(-c3cc(OC)cc(OC)c3)c(NC(=O)NC(C)(C)C)nc2n1`: the Potency in assay [1] is 16.4 µM (active) and 14.8 µM (active); in assay [2] it was 14.6 µM (active) and 14.8 µM (active).

As for `COC(=O)C1=C(C)NC(C)=C(C(=O)OCCN2CCN(C(c3ccccc3)c3ccccc3)CC2)C1c1cccc([N+](=O)[O-])c1` (configuration not stated), in assay [2], the Potency was 9.34 µM (active).

Consider `Nc1nc(Nc2ccc(S(N)(=O)=O)cc2)nn1C(=O)c1c(F)cccc1F`, for which the Potency in assay [1] is 1.63 µM (active) and 2.35 µM (active); in assay [2], 1.63 µM (active) and 1.86 µM (active).
